From PubChem BioAssay AID1529 (NMMLSC, 2009)
Screen size: about 290,000 compounds; about 4,200 (1.4%) were called active. The sample holds actives, similar compounds and a random draw of the others, so the mix is not that of the screen. Unmarked numbers belong to inactive results.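 Rule for the calls: active = binding response more than 3 SD above or below the average of its plate-row segment, actives on both sides; inconclusive = wells at one plate position flagged as instrument error; inactive = the rest.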

These compounds were tested against Mitogen-activated protein kinase kinase kinase 3 (Homo sapiens) (UniProt Q99759) (assay: compounds raising or lowering MEK5 association with MEKK3 PB1 – biochemical, wildtype MEKK3, multiplex bead flow cytometry, Alexa488-MEK5, primary screen (AID 1529;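 note: Alexa488 bead fluorescence after subtracting the streptavidin-only scavenger bead signal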)). Conditions: bead-based flow cytometry, Alexa488-MEK5 binding to MEKK3; at 10 µM; actives lie on both sides; 0 = blocked by unlabeled MEK5, 100 = vehicle.
Mitogen-activated protein kinase kinase kinase 3 (Homo sapiens), sequence (Q99759 whole entry, looked up): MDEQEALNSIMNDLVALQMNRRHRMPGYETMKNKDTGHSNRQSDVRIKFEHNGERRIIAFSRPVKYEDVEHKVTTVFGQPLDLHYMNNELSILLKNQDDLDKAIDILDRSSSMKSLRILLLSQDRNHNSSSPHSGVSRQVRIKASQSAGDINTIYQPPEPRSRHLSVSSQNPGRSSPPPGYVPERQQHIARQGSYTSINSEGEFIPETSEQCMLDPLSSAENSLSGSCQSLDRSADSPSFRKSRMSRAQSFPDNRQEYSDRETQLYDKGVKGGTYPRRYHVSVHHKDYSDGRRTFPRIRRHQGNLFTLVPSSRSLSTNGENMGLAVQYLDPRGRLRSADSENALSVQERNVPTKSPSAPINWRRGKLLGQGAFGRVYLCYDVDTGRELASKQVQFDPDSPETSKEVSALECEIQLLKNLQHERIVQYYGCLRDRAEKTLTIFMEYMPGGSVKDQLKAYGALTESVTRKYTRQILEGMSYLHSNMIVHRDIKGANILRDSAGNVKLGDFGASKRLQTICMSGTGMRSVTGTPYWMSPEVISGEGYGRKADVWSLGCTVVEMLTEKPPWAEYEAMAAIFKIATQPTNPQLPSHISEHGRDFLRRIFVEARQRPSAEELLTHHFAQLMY
With `C=CCn1c(C2CC(=O)N(c3ccc(C)cc3)C2)nc2ccccc21` (centres undefined) the binding response (% of control) was 96%. `N#C/C(=C\C1=C(N2CCOCC2)C(=C\c2ccccc2)/CC1)C(=O)Nc1ccccc1F` was tested, and the binding response (% of control) was 8% [inhibitor] (active). With `COC(=O)C1(CCSC)NC(c2ccc(OC)cc2OC)C2C(=O)N(c3cccc(C(C)=O)c3)C(=O)C21` (centres undefined) the binding response (% of control) was 101%. With `O=C(COc1ccccc1Cl)Nc1ccc(C(=O)c2ccc(C(=O)O)cc2)cc1` the binding response (% of control) was 104%. Compound `CCc1ccc(NC(=O)Cn2nnc(C(=O)NCc3ccc(OC)cc3)c2N)cc1` has a binding response (% of control) of 101%. `COc1ccc2nc(C)cc(Nc3cccc(C(=O)O)c3)c2c1` was tested, and the binding response (% of control) was 106%. `FC(F)(F)c1nc(-c2ccccc2)ncc1-c1nnnn1-c1ccccc1` was tested, and the binding response (% of control) was 48% [inhibitor] (active). `CCOC(=O)c1cc(-c2nnc(-c3cc(OC)c(OC)c(OC)c3)o2)c(C)nc1C` gave a binding response (% of control) of 100%. `Cn1nccc1C(=O)NC1CCCc2c1cnn2-c1ccccc1F` (centres undefined) showed a binding response (% of control) of 101%. `CCc1nnc(NC(=O)c2c(O)c3c([nH]c2=O)CCCC3)s1` showed a binding response (% of control) of 105%. With `CCOC(=O)Cc1csc(NC(=O)CSc2nc(C)cc(=O)[nH]2)n1` the binding response (% of control) was 58% [inhibitor] (active). Work on `CCOC(=O)c1sc2nc(C)[nH]c(=O)c2c1C` yielded a binding response (% of control) of 97%. `COC(C[C@H](O)CC(=O)[C@@H](C)OCc1ccccc1)OC` was tested, and the binding response (% of control) was 101%. Compound `CC(=O)C(C)n1cnc2scc(-c3ccc(C)cc3)c2c1=O` (centres undefined) has a binding response (% of control) of 98%. In the case of `COc1ccc(C(=O)NNC(=S)NC(=O)c2ccccc2)cc1`, the binding response (% of control) is reported as 101%. `CCOCCCN(C)C1CCN(C(=O)c2oc3ccccc3c2NC(=O)COc2cccc(C)c2)CC1` showed a binding response (% of control) of 105%. `Cc1ccc(S(=O)(=O)N(C)CC(=O)OCC(=O)Nc2ccccc2)cc1` was tested, and the binding response (% of control) was 94%. In the case of `CCSc1nnc(SCC(=O)NNC(=O)c2ccccc2F)s1`, the binding response (% of control) is reported as 101%. `COc1cc([N+](=O)[O-])ccc1NC(=O)CN1CCCC1` gave a binding response (% of control) of 104%. Work on `CC(=O)N(c1ccc2oc(=O)sc2c1)S(=O)(=O)c1ccc(C)cc1` yielded a binding response (% of control) of 103%. `CCS(=O)(=O)Nc1ccc(C2=NN(C(C)=O)C(c3cccs3)C2)cc1` (centres undefined) showed a binding response (% of control) of 55%. Work on `Cc1nnc(SCC(=O)Nc2ccc(S(=O)(=O)Nc3ccc(Cl)nn3)cc2)s1` yielded a binding response (% of control) of 99%. For `Cc1nc(-c2ccccc2)sc1C1(C)CC(c2cccnc2)=NO1` (centres undefined), the binding response (% of control) was 104%. `Cc1csc(NC(=O)CSc2ccc(-c3ccc(F)cc3)nn2)n1` showed a binding response (% of control) of 100%. Compound `CC(NCC(=O)Nc1cc(Cl)cc(Cl)c1)c1ccccc1` (centres undefined) has a binding response (% of control) of 100%. `O=C(Nc1cccc(-c2nc3ccccc3[nH]2)c1)c1ccc(C(=O)Nc2cccc(-c3nc4ccccc4[nH]3)c2)cc1` was tested, and the binding response (% of control) was 63% [inhibitor] (active). `COc1ccccc1N1CCN(Cc2ccc(OC)c3ccccc23)CC1` gave a binding response (% of control) of 105%. For `Cc1cccc(N2CCN(S(=O)(=O)c3ccc(-c4cc(C)no4)s3)CC2C)c1` (centres undefined), the binding response (% of control) was 97%. For `CC(C)(C)C(=O)Nc1ccc(-c2cn3cccnc3n2)cc1`, the binding response (% of control) was 107%. `CC1(c2nnc(-c3ccncc3)o2)CC(c2cccnc2)=NO1` (centres undefined) was tested, and the binding response (% of control) was 101%. With `CCc1nnc(NC(=O)c2sc3nc(C)cc(COC)c3c2N)s1` the binding response (% of control) was 46% [inhibitor] (active). In the case of `O=C(OCc1cc(Cl)ccc1OC(F)F)c1cccnc1`, the binding response (% of control) is reported as 146% (active). In the case of `CCOC(=O)Cc1csc(NC(=O)CSc2ccc(Br)cc2)n1`, the binding response (% of control) is reported as 107%. Compound `COc1ccc(CC(=O)Nc2ccc(C(=O)NC(C)(C)C)cc2)cc1` has a binding response (% of control) of 97%. For `CC1=NN(C(=O)CCCc2ccccc2)C(O)(C(F)(F)F)C1` (centres undefined), the binding response (% of control) was 108%. For `Clc1ccc(-n2nnnc2-c2cnc(-c3ccccn3)nc2-c2cccs2)cc1`, the binding response (% of control) was 100%. `O=C(NCc1ccccn1)C1CCN(S(=O)(=O)c2ccc(Br)cc2)CC1` was tested, and the binding response (% of control) was 103%. `O=C(Nc1ccn(Cc2ccccc2)n1)c1cccc(F)c1` was tested, and the binding response (% of control) was 135% (active). With `CS(=O)(=O)N(CC(=O)N1CCOCC1)c1cccc(Cl)c1Cl` the binding response (% of control) was 102%. For `CCCOc1ccc(C(=O)NCCc2ccccc2)cc1`, the binding response (% of control) was 97%. For `N/C(=N\OS(=O)(=O)c1cccc([N+](=O)[O-])c1)c1ccncc1`, the binding response (% of control) was 145% (active). For `O=C(OCc1ccc([N+](=O)[O-])cc1)C1CC(=O)N(Cc2ccccc2Cl)C1` (centres undefined), the binding response (% of control) was 100%. `CC(C)CC(=O)Nc1ccc(Cc2ccncc2)cc1` was tested, and the binding response (% of control) was 104%. `c1ccc(CCc2nc(-c3ccncc3)no2)cc1` gave a binding response (% of control) of 105%. Compound `CCOC(=O)c1sc2nc(C)nc(Nc3ccc(OC)c(OC)c3)c2c1C` has a binding response (% of control) of 101%. `O=C(Nc1ccc(S(=O)(=O)N2CCCCCC2)cc1)c1c(F)cccc1F` showed a binding response (% of control) of 101%. `CCOC(=O)/C(C#N)=C/c1ccc(OCC(=O)Nc2ccccc2)c(OC)c1` was tested, and the binding response (% of control) was 27% [inhibitor] (active). `COc1ccccc1N=Cc1c(O)c2ccccc2oc1=O` gave a binding response (% of control) of 121%. In the case of `Clc1ccc(-c2nnc(SCc3nc4ccccc4s3)o2)cc1`, the binding response (% of control) is reported as 150% (active). `CCC(C)(C)NC(=O)C1c2ccccc2Oc2ccccc21` was tested, and the binding response (% of control) was 99%. `COc1cc2c(cc1OC)CN(C(=O)c1cc(S(=O)(=O)N3CCCCC3)ccc1Cl)CC2` gave a binding response (% of control) of 101%. `O=C(Cc1cccs1)Nc1cccc(-c2nc3ccccc3[nH]2)c1` gave a binding response (% of control) of 107%. Work on `COc1ccc(C(=O)NC(=S)N2CCCCC2c2cccnc2)cc1OC` (centres undefined) yielded a binding response (% of control) of 98%. With `CC1CCCN(CC(=O)Nc2cc(Cl)ccc2Oc2ccccc2)C1` (centres undefined) the binding response (% of control) was 107%. In the case of `CCC(CC)COC(=O)C1=C(C)NC(=O)NC1c1ccc([N+](=O)[O-])cc1` (centres undefined), the binding response (% of control) is reported as 105%. Work on `Cc1cc(C)c2nc(N(CCN(C)C)C(=O)/C=C/c3cccs3)sc2c1` yielded a binding response (% of control) of 101%. Work on `Cc1cc(C)cc(NC(=O)NCc2ccccn2)c1` yielded a binding response (% of control) of 101%. `O=C(NCc1ccccc1Cl)NC(=O)c1csc([N+](=O)[O-])c1` was tested, and the binding response (% of control) was 0% [inhibitor] (active). For `CO/N=C(\N)c1ccc([N+](=O)[O-])cc1`, the binding response (% of control) was 98%. In the case of `CN(C)CCCN(C(=O)COc1ccccc1)c1nc2c(Cl)cccc2s1`, the binding response (% of control) is reported as 35% [inhibitor] (active). In the case of `COc1ccc(CC(=O)N2N=C(C)CC2(O)C(F)(F)F)cc1` (centres undefined), the binding response (% of control) is reported as 129% (active). `Cc1nc(-c2ccc(Cl)cc2)sc1C1(C)CC(c2ccc(Br)cc2)=NO1` (centres undefined) was tested, and the binding response (% of control) was 100%. `CCOc1cc(NC(=S)NCc2ccco2)c(OCC)cc1NC(=O)c1ccco1` gave a binding response (% of control) of 105%. Compound `C#CCOCCOCCOCCNc1nc(N2CCN(C(=O)C([C@@H](C)CC)n3cc(C(N)COC(=O)C(F)(F)F)nn3)CC2)nc(N2CCN(C(=O)[C@H](Cc3ccc(O)cc3)n3cc(C(N)[C@H](C)CC)nn3)CC2)n1` (some centres undefined) has a binding response (% of control) of 104%. `CCOC(=O)c1ccccc1NC(=O)c1c(N)n(C)c(=O)[nH]c1=O` was tested, and the binding response (% of control) was 103%. In the case of `CCOc1ccccc1NC(=O)C1CCCN(S(=O)(=O)c2ccccc2)C1` (centres undefined), the binding response (% of control) is reported as 100%. `C/C(=N\Nc1ncc(Cl)cc1Cl)c1ccc(S(=O)(=O)NCc2ccco2)cc1` was tested, and the binding response (% of control) was 108%. `Cn1ccnc1-c1nnn(-c2ccc(F)cc2)n1` gave a binding response (% of control) of 95%. `Cc1nc2ccccc2nc(C)c1=NOCc1ccc(Cl)cc1Cl` was tested, and the binding response (% of control) was 98%. `CCOC(=O)c1c(-c2ccccc2)oc2cc(Br)c(O)c(C=O)c12` gave a binding response (% of control) of 98%. `COC(=O)C1=C[C@@H](C(=O)OC)[C@@H]2C3=C(C(=O)[C@]2(C)NC(=O)c2ccccc2)[C@H](C)n2c(=O)n(C)c(=O)n2[C@@H]3C1` gave a binding response (% of control) of 108%. In the case of `O=C(Cc1cccs1)N/N=C/c1ccc(OCc2ccccc2)cc1`, the binding response (% of control) is reported as 129% (active). `Cc1ccc(-c2ccc(/C=C(\C#N)C(N)=S)o2)c([N+](=O)[O-])c1` was tested, and the binding response (% of control) was 100%. In the case of `O=C(NCc1ccco1)c1ccc(Cn2c(=O)c3sccc3n(Cc3ccc(F)cc3)c2=O)cc1`, the binding response (% of control) is reported as 115%. `COCCc1nn2c(=O)cc(COC(=O)c3cc(OC)c(OC)c(OC)c3)nc2s1` showed a binding response (% of control) of 95%. Compound `CCOC(=O)/C(C#N)=C/c1ccc(N2CCCCC2)cc1` has a binding response (% of control) of 99%. In the case of `C[N+](C)(C)CCNC(=O)c1c(O)c2c([nH]c1=O)CCCC2`, the binding response (% of control) is reported as 78% [inhibitor] (active). In the case of `CCn1cc(CN2CCC(C(=O)Nc3cccc(-c4cccc(Cl)c4)c3)CC2)c(C)n1`, the binding response (% of control) is reported as 107%. Work on `COc1ccc(C(=O)OCC(=O)Nc2cccc(C(C)=O)c2)cc1OC` yielded a binding response (% of control) of 100%. `Fc1ccc2c(c1)C(c1cccnc1)=NNC(c1cccs1)=N2` gave a binding response (% of control) of 107%. In the case of `Cc1cc(=O)[nH]c(SCc2cc(Cl)ccc2OC(F)F)n1`, the binding response (% of control) is reported as 103%. For `CSCC[C@H](NC(=O)CCCn1nnc2ccccc2c1=O)C(=O)O`, the binding response (% of control) was 137% (active). With `CC(C)(C)c1nnc(NC(=O)C2c3ccccc3Oc3ccccc32)s1` the binding response (% of control) was 45% [inhibitor] (active). Work on `CC1CN(C(=O)c2cc(COc3c(F)cccc3F)on2)CCN1C` (centres undefined) yielded a binding response (% of control) of 100%. `O=C(NC(Cc1c[nH]c2ccccc12)C(=O)O)/C(=C/c1ccco1)NC(=O)c1ccccc1` (centres undefined) showed a binding response (% of control) of 101%. Compound `CCc1nc2nc(C)c(NS(=O)(=O)c3ccc4c(c3)CCCC4)c(=O)n2[nH]1` has a binding response (% of control) of 101%. Work on `O=C(CSc1nccc(=O)[nH]1)Nc1ccc(N2CCOCC2)c(Cl)c1` yielded a binding response (% of control) of 99%. Work on `COc1cc(OC)c(C(=S)N2CCCC2)cc1OC` yielded a binding response (% of control) of 104%. `Fc1ccccc1/C=N/Nc1cc(N2CCCCC2)ncn1` was tested, and the binding response (% of control) was 105%. Work on `Cc1ccc(CNC(=O)C2CCCN2S(=O)(=O)c2ccc3c(c2)C(C)(C)C(=O)N3C)cc1` (centres undefined) yielded a binding response (% of control) of 104%. Work on `O=C(Nc1cccc2ncccc12)C(Cl)(Cl)Cl` yielded a binding response (% of control) of 101%. `COC(=O)c1cccc(N(CC(=O)NCC2CCCO2)C(=O)CCC(=O)Nc2cc(C)on2)c1` (centres undefined) was tested, and the binding response (% of control) was 103%. With `COc1ccc(C(=O)C[n+]2ccc(C)cc2)cc1` the binding response (% of control) was 134% (active). `CCOC(=O)C1Nc2ccc(C(F)(F)F)cc2C2C=CCC12` (centres undefined) gave a binding response (% of control) of 99%.
